Measurements taken from the supplement of paper PMC11732987, “Enantioselective OTUD7B fragment discovery through chemoproteomics screening and high-throughput optimisation” (Communications Chemistry, 2025).

What was measured:
Assay in all cases: log2 ratio of Biotin-Ahx-Ub-VS probe labelling (fragment/DMSO); higher = less target engagement (more negative = stronger competition), active = hit call of the paper (q ≤ 0.05, log2 ratio ≤ -1)
Conditions in all cases: compound concentration: 200 uM; treatment time: 3 h
USP9X = USP9X (UniProt Q93008)
Summary of the method: (§1)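 HEK293T lysate (495 µg per sample, in Tris/CHAPS/IGEPAL buffer with protease inhibitors) was exposed in triplicate for 3 h to fragment at 200 µM or to vehicle, then to Biotin-Ahx-Ub-VS at 0.5 µM final for 1 h. Labelled DUBs were enriched on NeutrAvidin, digested with LysC and trypsin, and analysed by diaPASEF LC-MS/MS. Spectronaut label-free quantities were normalised to the global median, and values are average log2 ratios of fragment over vehicle from an unpaired t-test. Only proteins with ≥2 unique peptides were used.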

UniProt O00487 = target: UniProt O00487
Summary of the method: as §1

UniProt O00507 = target: UniProt O00507
Summary of the method: as §1

UniProt P51784 = target: UniProt P51784
Summary of the method: as §1

UniProt Q5T2D3 = target: T1, UniProt Q5T2D3
T1 sequence (whole entry): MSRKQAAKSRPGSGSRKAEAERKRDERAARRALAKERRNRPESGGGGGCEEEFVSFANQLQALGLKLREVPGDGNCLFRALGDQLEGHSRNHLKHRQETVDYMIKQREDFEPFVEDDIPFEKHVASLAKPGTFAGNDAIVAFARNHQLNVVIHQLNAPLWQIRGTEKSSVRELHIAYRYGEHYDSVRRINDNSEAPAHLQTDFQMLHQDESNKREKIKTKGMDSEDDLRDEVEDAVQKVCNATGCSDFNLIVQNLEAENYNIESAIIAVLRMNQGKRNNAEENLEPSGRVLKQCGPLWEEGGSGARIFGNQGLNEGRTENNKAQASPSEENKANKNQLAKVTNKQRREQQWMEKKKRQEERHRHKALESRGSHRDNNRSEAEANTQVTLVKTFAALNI
Summary of the method: as §1

UniProt Q8TE49 = target: T2, UniProt Q8TE49
T2 sequence (whole entry): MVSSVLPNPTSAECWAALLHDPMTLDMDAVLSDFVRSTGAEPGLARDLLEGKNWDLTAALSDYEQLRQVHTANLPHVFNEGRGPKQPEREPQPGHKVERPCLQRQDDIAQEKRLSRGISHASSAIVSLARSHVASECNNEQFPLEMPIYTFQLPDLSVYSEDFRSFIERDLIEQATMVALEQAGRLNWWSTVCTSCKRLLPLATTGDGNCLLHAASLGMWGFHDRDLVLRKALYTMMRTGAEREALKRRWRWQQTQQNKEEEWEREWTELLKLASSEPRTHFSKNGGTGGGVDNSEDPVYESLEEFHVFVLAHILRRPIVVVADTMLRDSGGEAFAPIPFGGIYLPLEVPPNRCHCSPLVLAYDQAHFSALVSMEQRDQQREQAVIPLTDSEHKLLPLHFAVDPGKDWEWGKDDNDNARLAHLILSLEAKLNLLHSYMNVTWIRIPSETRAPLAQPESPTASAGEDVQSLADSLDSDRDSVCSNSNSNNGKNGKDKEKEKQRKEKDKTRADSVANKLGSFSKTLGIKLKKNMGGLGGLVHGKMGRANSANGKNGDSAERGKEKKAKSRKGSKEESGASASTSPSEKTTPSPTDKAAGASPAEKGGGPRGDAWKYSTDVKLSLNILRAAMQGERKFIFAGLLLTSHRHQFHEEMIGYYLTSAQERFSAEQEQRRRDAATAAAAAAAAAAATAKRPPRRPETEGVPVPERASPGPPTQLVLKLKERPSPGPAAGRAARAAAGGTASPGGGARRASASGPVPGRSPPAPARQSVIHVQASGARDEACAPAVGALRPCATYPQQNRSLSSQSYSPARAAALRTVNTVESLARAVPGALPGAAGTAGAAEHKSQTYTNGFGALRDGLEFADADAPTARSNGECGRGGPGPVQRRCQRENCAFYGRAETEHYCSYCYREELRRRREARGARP
Summary of the method: as §1

UniProt Q9P2H5 = target: T3, UniProt Q9P2H5
T3 sequence (whole entry): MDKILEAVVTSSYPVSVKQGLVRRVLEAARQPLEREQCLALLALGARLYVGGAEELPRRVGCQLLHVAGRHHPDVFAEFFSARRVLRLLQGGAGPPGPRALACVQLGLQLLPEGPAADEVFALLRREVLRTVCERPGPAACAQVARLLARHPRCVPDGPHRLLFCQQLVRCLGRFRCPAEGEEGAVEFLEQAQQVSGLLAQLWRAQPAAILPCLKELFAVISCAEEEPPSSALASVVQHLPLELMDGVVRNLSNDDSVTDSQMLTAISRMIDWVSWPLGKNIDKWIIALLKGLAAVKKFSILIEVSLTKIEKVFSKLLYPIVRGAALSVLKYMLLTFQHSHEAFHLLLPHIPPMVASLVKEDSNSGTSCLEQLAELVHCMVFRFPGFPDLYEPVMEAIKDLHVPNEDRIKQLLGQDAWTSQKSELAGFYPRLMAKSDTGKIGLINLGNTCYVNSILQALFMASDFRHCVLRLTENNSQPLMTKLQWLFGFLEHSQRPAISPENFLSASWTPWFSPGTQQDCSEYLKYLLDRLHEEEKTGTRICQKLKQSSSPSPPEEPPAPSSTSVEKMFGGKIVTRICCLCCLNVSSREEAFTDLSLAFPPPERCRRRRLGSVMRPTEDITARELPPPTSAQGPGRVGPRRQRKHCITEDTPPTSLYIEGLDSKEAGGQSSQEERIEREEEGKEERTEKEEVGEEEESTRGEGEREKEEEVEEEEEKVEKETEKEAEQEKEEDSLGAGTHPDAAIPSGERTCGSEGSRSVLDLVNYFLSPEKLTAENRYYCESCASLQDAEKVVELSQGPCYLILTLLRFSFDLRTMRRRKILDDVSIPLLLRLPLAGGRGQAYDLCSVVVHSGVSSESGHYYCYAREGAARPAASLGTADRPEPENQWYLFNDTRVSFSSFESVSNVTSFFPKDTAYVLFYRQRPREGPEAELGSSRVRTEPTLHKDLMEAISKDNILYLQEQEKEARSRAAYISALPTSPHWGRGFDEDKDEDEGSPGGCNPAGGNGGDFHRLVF
Summary of the method: as §1

UniProt Q9UGI0 = target: T4, UniProt Q9UGI0
T4 sequence (whole entry): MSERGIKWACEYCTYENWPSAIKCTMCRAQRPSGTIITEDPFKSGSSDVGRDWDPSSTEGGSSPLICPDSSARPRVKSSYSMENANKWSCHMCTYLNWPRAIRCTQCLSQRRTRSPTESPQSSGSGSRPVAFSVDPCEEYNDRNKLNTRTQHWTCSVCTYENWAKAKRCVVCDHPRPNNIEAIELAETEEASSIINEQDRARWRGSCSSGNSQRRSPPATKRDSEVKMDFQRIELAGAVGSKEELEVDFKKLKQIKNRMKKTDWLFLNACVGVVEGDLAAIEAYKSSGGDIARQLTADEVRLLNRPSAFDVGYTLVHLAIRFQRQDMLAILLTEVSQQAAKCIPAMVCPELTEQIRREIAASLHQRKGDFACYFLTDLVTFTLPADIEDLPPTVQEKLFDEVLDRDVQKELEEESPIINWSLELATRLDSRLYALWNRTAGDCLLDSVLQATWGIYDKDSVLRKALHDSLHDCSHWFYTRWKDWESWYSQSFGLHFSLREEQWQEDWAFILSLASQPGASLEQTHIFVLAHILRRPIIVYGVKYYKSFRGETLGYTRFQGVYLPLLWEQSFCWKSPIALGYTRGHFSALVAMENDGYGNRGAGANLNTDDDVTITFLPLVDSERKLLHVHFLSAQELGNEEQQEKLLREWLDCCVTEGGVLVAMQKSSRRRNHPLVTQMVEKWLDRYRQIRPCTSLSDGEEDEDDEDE
Summary of the method: as §1

YOD1 = target: T5, YOD1 (UniProt Q5VVQ6)
T5 sequence (whole entry): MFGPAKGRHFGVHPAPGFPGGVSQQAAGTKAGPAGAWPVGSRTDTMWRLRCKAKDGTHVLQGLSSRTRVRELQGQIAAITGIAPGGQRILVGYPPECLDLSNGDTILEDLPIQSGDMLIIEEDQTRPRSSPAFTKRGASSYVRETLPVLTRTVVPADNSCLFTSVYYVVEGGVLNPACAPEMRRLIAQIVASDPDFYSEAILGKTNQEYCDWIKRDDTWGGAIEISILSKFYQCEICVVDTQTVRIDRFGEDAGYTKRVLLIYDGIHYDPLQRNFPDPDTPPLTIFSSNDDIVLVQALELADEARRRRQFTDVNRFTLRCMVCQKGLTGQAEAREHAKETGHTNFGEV
Summary of the method: as §1

Measured: log2 ratio of Biotin-Ahx-Ub-VS probe labelling

Sequence of UniProt O00487 (O00487 whole entry): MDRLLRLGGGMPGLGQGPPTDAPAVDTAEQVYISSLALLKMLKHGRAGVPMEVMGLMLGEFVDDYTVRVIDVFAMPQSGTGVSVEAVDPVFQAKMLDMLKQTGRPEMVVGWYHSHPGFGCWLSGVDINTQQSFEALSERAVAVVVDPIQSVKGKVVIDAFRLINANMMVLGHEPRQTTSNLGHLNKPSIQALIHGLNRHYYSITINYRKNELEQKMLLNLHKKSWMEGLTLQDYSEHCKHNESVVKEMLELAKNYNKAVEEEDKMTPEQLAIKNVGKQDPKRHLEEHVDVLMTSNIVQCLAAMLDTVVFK
Sequence of UniProt O00507 (O00507 whole entry): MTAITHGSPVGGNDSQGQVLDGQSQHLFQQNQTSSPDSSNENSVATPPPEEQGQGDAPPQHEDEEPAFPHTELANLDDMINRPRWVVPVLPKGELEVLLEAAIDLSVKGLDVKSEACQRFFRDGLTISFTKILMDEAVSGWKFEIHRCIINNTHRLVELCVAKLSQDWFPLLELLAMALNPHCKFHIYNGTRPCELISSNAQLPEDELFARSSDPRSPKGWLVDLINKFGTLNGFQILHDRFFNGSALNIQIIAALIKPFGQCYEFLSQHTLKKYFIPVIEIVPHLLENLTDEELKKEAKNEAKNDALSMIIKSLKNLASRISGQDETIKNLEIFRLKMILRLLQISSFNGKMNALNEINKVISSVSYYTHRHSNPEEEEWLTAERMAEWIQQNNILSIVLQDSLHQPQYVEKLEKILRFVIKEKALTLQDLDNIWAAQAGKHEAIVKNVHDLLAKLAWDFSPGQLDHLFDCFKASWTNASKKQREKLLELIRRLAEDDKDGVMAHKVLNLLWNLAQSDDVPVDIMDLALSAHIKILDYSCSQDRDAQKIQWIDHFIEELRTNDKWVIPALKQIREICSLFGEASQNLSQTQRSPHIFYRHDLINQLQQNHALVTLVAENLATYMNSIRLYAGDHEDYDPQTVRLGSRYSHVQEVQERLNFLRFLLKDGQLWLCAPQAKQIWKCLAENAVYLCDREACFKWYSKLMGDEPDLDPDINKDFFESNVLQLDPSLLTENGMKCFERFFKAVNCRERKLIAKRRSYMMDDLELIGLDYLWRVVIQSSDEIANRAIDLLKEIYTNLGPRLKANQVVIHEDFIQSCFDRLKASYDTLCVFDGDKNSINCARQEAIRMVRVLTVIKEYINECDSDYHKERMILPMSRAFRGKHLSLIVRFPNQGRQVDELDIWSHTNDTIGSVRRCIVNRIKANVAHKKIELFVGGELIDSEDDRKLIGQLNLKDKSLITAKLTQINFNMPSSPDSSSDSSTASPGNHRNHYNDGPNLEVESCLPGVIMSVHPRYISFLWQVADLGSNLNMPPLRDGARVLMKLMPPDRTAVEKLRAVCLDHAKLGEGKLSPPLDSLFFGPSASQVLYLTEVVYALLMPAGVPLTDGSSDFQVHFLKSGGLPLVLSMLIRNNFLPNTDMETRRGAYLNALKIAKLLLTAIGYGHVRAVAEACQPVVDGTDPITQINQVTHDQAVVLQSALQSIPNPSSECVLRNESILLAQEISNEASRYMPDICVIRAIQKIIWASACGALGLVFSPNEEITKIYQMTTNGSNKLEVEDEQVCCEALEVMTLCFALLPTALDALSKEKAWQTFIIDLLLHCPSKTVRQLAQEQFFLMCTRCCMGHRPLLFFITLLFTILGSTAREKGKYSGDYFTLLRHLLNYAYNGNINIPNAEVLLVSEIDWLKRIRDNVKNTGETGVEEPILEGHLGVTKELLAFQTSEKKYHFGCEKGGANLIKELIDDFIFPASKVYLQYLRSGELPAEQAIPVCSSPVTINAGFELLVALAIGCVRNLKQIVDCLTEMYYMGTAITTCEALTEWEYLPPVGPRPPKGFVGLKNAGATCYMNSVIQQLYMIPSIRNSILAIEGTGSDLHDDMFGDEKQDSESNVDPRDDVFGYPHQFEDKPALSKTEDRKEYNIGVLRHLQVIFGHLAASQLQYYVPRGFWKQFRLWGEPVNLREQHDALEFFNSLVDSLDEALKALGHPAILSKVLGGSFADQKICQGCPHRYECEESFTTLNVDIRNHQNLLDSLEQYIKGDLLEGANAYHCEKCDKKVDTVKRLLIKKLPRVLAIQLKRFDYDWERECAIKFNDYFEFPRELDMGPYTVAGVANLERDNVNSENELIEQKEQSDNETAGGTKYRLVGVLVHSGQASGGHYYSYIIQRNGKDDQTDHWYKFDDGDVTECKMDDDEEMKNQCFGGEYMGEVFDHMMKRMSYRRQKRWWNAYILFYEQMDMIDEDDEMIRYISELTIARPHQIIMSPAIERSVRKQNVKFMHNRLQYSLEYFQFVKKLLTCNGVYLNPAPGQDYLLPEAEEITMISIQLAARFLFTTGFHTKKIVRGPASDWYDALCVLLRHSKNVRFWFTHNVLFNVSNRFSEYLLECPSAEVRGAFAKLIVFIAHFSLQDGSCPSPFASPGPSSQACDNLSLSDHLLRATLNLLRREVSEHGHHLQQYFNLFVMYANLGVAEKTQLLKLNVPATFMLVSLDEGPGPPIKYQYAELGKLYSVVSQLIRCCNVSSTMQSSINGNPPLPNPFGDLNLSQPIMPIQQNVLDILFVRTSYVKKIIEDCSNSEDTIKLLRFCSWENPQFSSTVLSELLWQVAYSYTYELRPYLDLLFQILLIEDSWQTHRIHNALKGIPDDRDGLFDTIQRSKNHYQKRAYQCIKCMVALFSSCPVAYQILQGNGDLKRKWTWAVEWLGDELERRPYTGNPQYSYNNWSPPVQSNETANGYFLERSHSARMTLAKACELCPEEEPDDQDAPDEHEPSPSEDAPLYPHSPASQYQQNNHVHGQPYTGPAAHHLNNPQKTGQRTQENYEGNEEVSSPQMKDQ
Sequence of UniProt P51784 (P51784 whole entry): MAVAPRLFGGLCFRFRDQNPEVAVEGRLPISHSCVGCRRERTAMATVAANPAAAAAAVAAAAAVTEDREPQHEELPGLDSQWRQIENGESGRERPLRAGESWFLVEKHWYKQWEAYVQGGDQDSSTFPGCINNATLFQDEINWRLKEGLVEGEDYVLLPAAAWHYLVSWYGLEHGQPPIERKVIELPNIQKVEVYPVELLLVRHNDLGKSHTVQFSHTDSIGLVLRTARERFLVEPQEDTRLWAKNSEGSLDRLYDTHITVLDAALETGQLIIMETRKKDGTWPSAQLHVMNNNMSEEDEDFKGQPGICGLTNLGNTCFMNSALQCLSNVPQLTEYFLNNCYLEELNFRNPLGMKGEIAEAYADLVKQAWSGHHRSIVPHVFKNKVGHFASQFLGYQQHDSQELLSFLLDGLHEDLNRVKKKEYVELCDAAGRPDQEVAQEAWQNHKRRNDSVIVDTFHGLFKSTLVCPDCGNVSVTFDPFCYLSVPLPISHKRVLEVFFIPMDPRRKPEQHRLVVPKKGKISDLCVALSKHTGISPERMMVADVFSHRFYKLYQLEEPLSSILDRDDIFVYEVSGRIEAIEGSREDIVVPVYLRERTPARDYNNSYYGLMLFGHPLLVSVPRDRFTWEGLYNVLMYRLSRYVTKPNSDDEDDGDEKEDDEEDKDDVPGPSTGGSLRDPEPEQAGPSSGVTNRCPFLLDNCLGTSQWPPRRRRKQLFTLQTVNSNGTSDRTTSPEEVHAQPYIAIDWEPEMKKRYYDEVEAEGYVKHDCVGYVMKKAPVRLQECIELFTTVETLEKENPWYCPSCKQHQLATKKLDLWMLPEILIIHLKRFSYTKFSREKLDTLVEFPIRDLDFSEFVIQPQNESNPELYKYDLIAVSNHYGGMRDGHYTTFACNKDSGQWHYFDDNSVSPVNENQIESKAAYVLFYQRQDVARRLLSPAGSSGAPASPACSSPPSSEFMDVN

COc1ccc(Cl)cc1NC(=O)CCl
inactive: USP9X -0.48 | UniProt O00487 -0.298 | UniProt O00507 -0.985 | UniProt P51784 -0.276 | UniProt Q5T2D3 -0.485 | UniProt Q8TE49 -0.837 | UniProt Q9P2H5 -0.335 | UniProt Q9UGI0 -0.741 | YOD1 -0.669
